Assay results: PubChem BioAssay (EPA / NIEHS)
Activity calls are given as the source filed them. How the source made its calls: active means hit-call score of the fitted dose curve at least 0.9, where 1 is the maximum; inactive means score below 0.9.

Assay: ATG_AP_2_CIS: Attagene CIS-FACTORIAL HepG2 Assay for human Activator Protein 2 (AP-2) (AID 2282932)
Settings: HepG2 AP-2 cis-reporter, Attagene transcription factor profiling; actives raise or lower the signal
In short: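 HepG2, transient MRTU transfection, cis-regulated reporters; 24 h compound exposure; RNA isolated, RT-PCR, 6-FAM labelling, HpaI digest, CE fluorescence. DMSO = negative control/baseline, bidirectional fit.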

Q: Which outcome does the source give for `c1ccc2cnccc2c1` here?
A: The outcome was “inactive”.

Q: With `CCC(C)N` (centres undefined) as the compound, how does the outcome read?
A: The outcome was “inactive”.

Q: For `[Cl][Eu]([Cl])[Cl]`, which outcome is on record?
A: Its outcome is “inactive”.

Q: With `Nc1cccc(N)n1` as the compound, how does the outcome read?
A: Its outcome is “inactive”.

Q: With `CC(C)(C)C1CCC(=O)CC1` as the compound, how does the outcome read?
A: The outcome was “inactive”.

Q: Which outcome does the source give for `CCOC(=O)/C=C\C(=O)OCC` here?
A: Its outcome is “inactive”.

Q: Which outcome does the source give for `CCCCNS(=O)(=O)c1ccccc1` here?
A: The outcome was “inactive”.

Q: Which outcome does the source give for `CCCC(CC)c1ccccc1` (centres undefined) here?
A: The outcome was “inactive”.

Q: With `CC(C)c1ccc(O)c(C(C)C)c1` as the compound, how does the outcome read?
A: The outcome was “inactive”.

Q: With `CC(C)CCOCc1ccccc1` as the compound, how does the outcome read?
A: The outcome was “inactive”.

Q: Which outcome does the source give for `C=CC(=O)OCC(C)OCC(C)OCC(C)OC(=O)C=C` (centres undefined) here?
A: The outcome was “inactive”.

Q: For `CCCCCCCCCCCC(=O)N(C)CC(=O)O`, which outcome is on record?
A: The outcome was “inactive”.

Q: With `CC=C(C)C(C)=O` as the compound, how does the outcome read?
A: Its outcome is “inactive”.

Q: Which outcome does the source give for `CC(C)CC(=O)OCc1ccccc1` here?
A: The outcome was “inactive”.

Q: Which outcome does the source give for `O=C1CCCCCCCCCCC1` here?
A: The outcome was “inactive”.

Q: Which outcome does the source give for `[Cl][Sc]([Cl])[Cl]` here?
A: The outcome was “inactive”.

Q: For `CC(CC=O)CC(C)(C)C` (centres undefined), which outcome is on record?
A: The outcome was “inactive”.

Q: For `CCCCCCCCCCCC(=O)OCC`, which outcome is on record?
A: Its outcome is “inactive”.

Q: For `CCCCOC(=O)C(C)CC` (centres undefined), which outcome is on record?
A: Its outcome is “inactive”.
